Laboratory results from PubChem BioAssay (NCATS).
Records with an inconclusive call do not appear. A number with no mark means an inactive call. Active and inactive are the calls of the source. Calls follow the shape of the dose curve; as a rule, active = well fitted cell-killing curve with a large enough effect; inconclusive = small, poorly fitted or top-dose-only effect, or effect the other way; inactive = no such curve, though single readings can be large or run the other way.
Potency is read from the fitted curve at half-maximal effect.

Assay: Quantitative High-Throughput drug screen in 47 multiple myeloma cell lines against the NCATS MIPE library collection: ARD_JJKsccE7 cell viability assay (AID 1918929)
Details: ARD myeloma cell line viability, CellTiter-Glo, 48 h; series mostly up to 45.8 µM; viability: at the top concentration
Excerpt: PI: Beverly A. Mock Ph.D.
Laboratory of Cancer Biology and Genetics,
Center for Cancer Research, National Cancer Institute,
National Institute of Health, Bethesda, Maryland
Drug resistance and disease progression are common in multiple myeloma (MM) patients, underscoring the need for new therapeutic combinations. […] We hypothesized that effective combinations would reduce MYC expression and enhance p16 activity. […] These preclinical data identify potentially useful drug combinations for evaluation in drug-resistant MM and reveal potential mechanisms of combined drug sensitivity.
Described herein is the primary MIPE qHTS used to cherrypick compounds. Validated compounds were then further tested for potential synergistic activiy.
[1] Peat TJ, Gaikwad SM, Dubois W, Gyabaah-Kessie N, Zhang S, Gorjifard S, Phyo Z, Andres M, Hughitt VK, Simpson RM, Miller MA, Girvin AT, Taylor A, Williams D, D'Antonio N, Zhang Y, Rajagopalan A, Flietner E, Wilson K, Zhang X, Shinn P, Klumpp-Thomas C, McKnight C, Itkin Z, Chen L, Kazandijian D, Zhang J, Michalowski AM, Simmons JK, Keats J, Thomas CJ, Mock BA. Drug combinations identified by high-throughput screening promote cell cycle transition and upregulate Smad pathways in myeloma. Cancer Lett. 2023 Aug 1;568:216284. doi: 10.1016/j.canlet.2023.216284. Epub 2023 Jun 24. PMID: 37356470; PMCID: PMC10408729.
SEQUENCE No. (e.g., 1, 2, 3, etc.); […] (e.g., Cells, Incubation, Reagent, etc.); VALUE and DESCRIPTION.
1; Cells; 5 uL; white, solid bottom 1536-well Greiner assay plate.
2; Compounds; 23 nL; Kalypsis pin tool (Wako USA) equipped with a 1536-well pin head to transfer to the assay plates.
3; Incubation; 48 hours; 37C incubation.
4; Reagent;5uL; CellTiter Glo (Promega).
5; Detector; 425V; Luminescence; Viewlux PerkinElmer.
NOTES (numbers refer to Sequence numbers above)
1. The cell-based screening methods employed in this study were like those previously published. Briefly, the corresponding myeloma cell lines were screened in 1,536-well plates with 500 cells, 5-uL per well for inhibition of cell viability (assessed by measuring ATP levels with CellTiterGlo).
2. NCATS MIPE 4.0 library of approved and investigational drugs were added using the Kalypsis pin tool. Wells treated with DMSO only for 100% viability and media only wells for 0% viability were used as controls.
3. The assay plates were covered and incubated for 48 hours in a 37C, 5% CO2 incubator with controlled humidity.
4. After 48 hours, CellTilter-GloTM luminescent substrate mix (Promega) reagent was added to the assay plate and plates we incubated for 5 min at room temperature.
5. Signal was measured as median relative luminescence units on a ViewLux (PerkinElmer) multiplate reader.
[1] Heske CM, Davis MI, Baumgart JT, Wilson K, Gormally MV, Chen L, Zhang X, Ceribelli M, Duveau DY, Guha R, Ferrer M, Arnaldez FI, Ji J, Tran HL, Zhang Y, Mendoza A, Helman LJ, Thomas CJ. Matrix Screen Identifies Synergistic Combination of PARP Inhibitors and Nicotinamide Phosphoribosyltransferase (NAMPT) Inhibitors in Ewing Sarcoma. Clin Cancer Res. 2017 Dec 1;23(23):7301-7311. doi: 10.1158/1078-0432.CCR-17-1121. Epub 2017 Sep 12. PMID: 28899971; PMCID: PMC6636827.
With `CC(C)Oc1cc(Nc2nc(N[C@@H](C)c3ccc(F)cn3)ncc2Cl)[nH]n1` the Potency was 14.8 µM (active).
For `CC(=O)N1CCN(c2ccc(OCc3nn(C)c(C)c3-c3cccc4c(CCCOc5cc(C)c(Cl)c(C)c5)c(C(=O)O)n(Cc5cccnc5)c34)cc2)CC1`, the Potency was 20.9 µM (active).
In the case of `CC(=O)O[C@]1(C(C)=O)CC[C@H]2[C@@H]3C=C(Cl)C4=CC(=O)[C@@H]5C[C@H]5[C@]4(C)[C@@H]3CC[C@@]21C`, the Potency is reported as 23.5 µM (active).
For `CC[C@H](C=C[C@@H](C)[C@H]1CC[C@H]2[C@@H]3CC=C4C[C@@H](O)CC[C@]4(C)[C@@H]3CC[C@]12C)C(C)C`, the “viability” value was 101% [at 23.2 µM].
For `Nc1ncnc2c1c(-c1cccc(OCc3ccccc3)c1)cn2C1CC(CN2CCC2)C1` (stereo not given), the Potency was 2.96 µM (active).
In the case of `O=S(=O)(NCCNCC=Cc1ccc(Br)cc1)c1cccc2cnccc12`, the Potency is reported as 10.5 µM (active).
For `C=CCc1cccc(C=NNC(=O)CN2CCN(Cc3ccccc3)CC2)c1O`, the Potency was 9.35 µM (active).
For `Cc1cccc(Nc2nc(N[C@@H]3CCCC[C@H]3N)ncc2C(N)=O)c1`, the Potency was 20.9 µM (active).
In the case of `CC(C)n1c(C=C[C@H](O)C[C@H](O)CC(=O)O)c(-c2ccc(F)cc2)c2ccccc21`, the Potency is reported as 9.35 µM (active).
In the case of `CO[C@H]1/C=C\O[C@@]2(C)Oc3c(C)c(O)c4c(O)c(c5c(nc6cc(C)ccn65)c4c3C2=O)NC(=O)C(C)=CC=C[C@H](C)[C@H](O)[C@@H](C)[C@@H](O)[C@@H](C)[C@H](OC(C)=O)[C@H]1C`, the Potency is reported as 18.7 µM (active).
With `CCCCn1c(=O)n(Cc2ccccc2F)c(=O)c2[nH]c(Cc3ccc(NC(C)=O)cc3)nc21` the “viability” value was 124%.
With `CC(=O)NCCC(=O)N[C@@H](CCC(N)=O)C(=O)N[C@@H](CO)C(=O)N[C@@H](CCC(N)=O)C(=O)N[C@@H](CCC(N)=O)C(=O)N[C@H](C(=O)N[C@@H](Cc1ccccc1)C(=O)N[C@]1(C)CCCCCCC=CCCC[C@@](C)(C(=O)N[C@@H](CCC(N)=O)C(=O)N[C@@H](CC(N)=O)C(N)=O)NC(=O)[C@H](CC(C)C)NC(=O)[C@H](CC(C)C)NC(=O)[C@@H](CCCNC(=N)N)NC(=O)[C@H](Cc2c[nH]c3ccccc23)NC(=O)[C@H](CC(C)C)NC(=O)[C@H](CC(N)=O)NC1=O)[C@H](C)O` the “viability” value was 139%.
For `CC(C)(C)c1[nH]cnc1C=c1[nH]c(=O)c(=Cc2ccccc2)[nH]c1=O`, the “viability” value was 3.39% [at 92.2 µM].
In the case of `CC1(COc2ccc3c(c2)ncn3-c2ccc3cccc(N4CCC(N)CC4)c3n2)COC1`, the Potency is reported as 5.9 µM (active).
With `CC1(C)C(N(O)C(=O)Nc2ccc(Cl)cc2)N(c2ccc(Cl)cc2)C(=O)N1CC(=O)NN=CC=Cc1ccc([N+](=O)[O-])o1` (stereo not given) the “viability” value was 127%.
For `O=C(c1ccc(C(=O)N2CCC(N3CCCC3)CC2)c(Nc2ccccc2)c1)N1CCC(N2CCCC2)CC1`, the “viability” value was 146%.
In the case of `c1ccc(CNc2nc(N3CCOc4ccccc43)nc3c2CCCC3)cc1`, the Potency is reported as 20.9 µM (active).
For `CCC[C@H](Nc1nc(-c2ccc(NC(=O)NCC)c(OC)c2)ncc1C)c1cccnc1`, the Potency was 0.001 µM (active).
In the case of `CC1(C)CC(=O)c2c(C(F)(F)F)nn(-c3ccc(C(N)=O)c(NC4CCC(O)CC4)c3)c2C1` (stereo not given), the “viability” value is reported as 88.8%.
In the case of `CC(C)C[C@@H](C(=O)N[C@H](C(=O)OC1CCCC1)c1ccccc1)[C@H](O)C(=O)NO`, the Potency is reported as 4.69 µM (active).
In the case of `CCc1cccc(CC)c1NC(=O)N1Cc2[nH]nc(NC(=O)c3ccc(N4CCN(C)CC4)cc3)c2C1`, the Potency is reported as 1.18 µM (active).
For `Nc1[nH]nc2nnc(-c3c(-c4ccccc4)nn4ccccc34)cc12`, the Potency was 2.96 µM (active).
For `Clc1ccc(COC(Cn2ccnc2)c2ccc(Cl)cc2Cl)c(Cl)c1` (stereo not given), the Potency was 23.5 µM (active).
In the case of `NCC1CCC(C(=O)O)CC1` (stereo not given), the “viability” value is reported as 136%.
For `CN1CC(=O)N2C(Cc3c([nH]c4ccccc34)[C@H]2c2ccc3c(c2)OCO3)C1=O` (stereo not given in full), the “viability” value was 93.4%.
For `Cc1ccc2c(c1)C(=O)[C@]1(O)CCN(c3ccccc3)C1=N2`, the “viability” value was 106%.
For `Cc1cn([C@@H]2C[C@@H](O)[C@H](CO)O2)c(=O)[nH]c1=O`, the “viability” value was 89.1%.
For `O=c1[nH]c(=O)n([C@H]2C[C@@H](O)[C@@H](CO)O2)cc1I`, the Potency was 3.32 µM (active).
For `O=c1[nH]c(=O)n([C@H]2C[C@@H](O)[C@@H](CO)O2)cc1C(F)(F)F`, the Potency was 1.32 µM (active).
For `COc1cc([C@H]2Oc3cc([C@H]4Oc5cc(O)cc(O)c5C(=O)[C@H]4O)ccc3O[C@H]2CO)ccc1O`, the “viability” value was 140%.
With `CN(C)CCOc1ccc(C(=C(CCCl)c2ccccc2)c2ccccc2)cc1` the “viability” value was 108%.
In the case of `O=C(O)C1=CC(O)C(O)[C@H](O)C1` (stereo not given in full), the “viability” value is reported as 118%.
In the case of `CCc1cc(-c2n[nH]c(C)c2-c2ccc3c(c2)OCCO3)c(O)cc1O`, the Potency is reported as 1.18 µM (active).
In the case of `CCNC(=O)Nc1ccc(Oc2ncnc(N)c2C=NOC)cc1Cl`, the Potency is reported as 5.9 µM (active).
In the case of `CCCCN(CCCC)CC(O)c1cc(Cl)cc2c1-c1ccc(Cl)cc1C2=Cc1ccc(Cl)cc1` (stereo not given), the “viability” value is reported as 145%.
For `N#CC1(c2cccc(C(=O)Nc3cc(Oc4ccc5nc(NC(=O)C6CC6)sc5n4)ccc3F)c2Cl)CC1`, the Potency was 0.59 µM (active).
For `COc1cc(F)c(C(C)C)cc1-c1ccc(C(F)(F)F)cc1CN1C(=O)O[C@H](c2cc(C(F)(F)F)cc(C(F)(F)F)c2)[C@@H]1C`, the “viability” value was 137%.
With `CC[C@H](C)C(=O)O[C@H]1C[C@H](O)C=C2C=C[C@H](C)[C@H](CC[C@@H](O)C[C@@H](O)CC(=O)O)[C@H]21` the “viability” value was 125%.
With `CN1C(=O)C(Cc2c[nH]c3ccccc23)NC1=S` (stereo not given) the “viability” value was 115%.
For `C[C@H](c1ccc(F)cc1CCCC(=O)O)N(c1cc(F)ccc1F)S(=O)(=O)c1ccc(Cl)cc1`, the “viability” value was 121%.
